Here are results for seven molecules from PubChem BioAssay.

The nature of test [1]: liver-stage malaria parasite growth inhibition, primary screen, cell-based, HepG2, luciferase luminescence, HepG2 viability (AID 624349; in the data active means parasite load remaining mostly below about 12%, no sharp cut-off; inactive means mostly above about 10%;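 further: 100% = mean of DMSO negative control wells on the same plate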). The note with it: P. berghei liver stage in HepG2, luciferase luminescence, concentration not given here; parasite load remaining: stronger effect = lower value; viability: measured here: HepG2 viability without parasites.
Test [2] is described as follows: Cy5 fluorescence interference with SSB-bound oligo, artefact control for HCV NS3 helicase inhibitor project, biochemical, NIH Clinical Collection, E. coli SSB (AID 743268; call rule not given here).
For test [3], the system named is Hepatitis C virus NS3 helicase. In words: HCV NS3 helicase inhibitors, primary screen, biochemical, fluorescence polarization, NIH Clinical Collection (AID 743270; call rule not given here). As to conditions: NS3 helicase binding to Cy5-dT15 DNA, stronger effect = higher value, concentration not given here.
Test [4] addresses Single-stranded DNA-binding protein (Escherichia coli (strain K12)) (UniProt P0AGE0). In words: E. coli SSB displacement from DNA, counter-screen for HCV NS3 helicase inhibitor project, biochemical, fluorescence polarization, NIH Clinical Collection (AID 743271; in the data active means inhibition above about 28%). As to conditions: stronger effect = higher value, concentration not given here.
A short description of test [5]: fluorescence interference in NS3h assay format, artefact control for HCV NS3 helicase inhibitor project, biochemical, NIH Clinical Collection (AID 743272; call rule not given here;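 further: HCV NS3 helicase with a Cy5 labelled single stranded DNA probe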). As to conditions: fluorescence interference counterscreen, stronger effect = lower value. For orientation: Counterscreens check selectivity or assay interference.
Test [6] is described as follows: modulation of C. elegans fzo-1 (AID 1259413; call rule not given here;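 further: fzo-1 mutant C. elegans worms in liquid wells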). The note with it: C. elegans fzo-1 modulator screen, mean read-out; stronger effect = higher value.
Test [7] is described as follows: sensitizers of A549 cells to miR-34 induction, primary screen, imaging, A549 dox-inducible miR-34, nuclei and caspase counts (AID 1347080;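 active means compounds whose cell count with miR-34 switched on is under 0.7 times the count with it off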). The note with it: A549 miR-34 inducible, Hoechst nuclei count, 48 h.
Test [8] is described as follows: viability rescue of complex I mutant cybrids, primary screen, cell-based, galactose medium, ATP luminescence (AID 1645843;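 active means z-score of at least 1.8 in each of two replicates, scored against plate mean and spread of sample wells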;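 further: positive z means more ATP and so rescue of galactose-driven cybrid death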). The note with it: complex I mutant cybrid cells, 72 h, stronger effect = higher value.
In test [9] the test system is F380Y. In words: modulators of BK channel variants, profiling panel, selectivity assay, cell-based, U2OS BacMam, thallium flux, beta subunits (AID 1259406).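 Further: initial slope of Thallos dye fluorescence rise after thallium is added; log ratio against the mean of 0.3% DMSO vehicle wells on the same plate.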 As to conditions: at 30 µM.
Test [10] concerns F380Y/beta1. Described as above. The note with it: at 30 µM.
Test [11] has as its system F380Y/beta2Delta. The description is as above. The note with it: at 30 µM.
Test [12] concerns F380Y/beta4. The test is described as above. The note with it: at 30 µM.
In test [13] the target is Calcium-activated potassium channel subunit alpha-1 (Homo sapiens) + Leucine-rich repeat-containing protein 26 (Homo sapiens) (UniProt Q12791+Q2I0M4). The test is described as above. The note with it: F380Y/Slo1WT/gamma1, at 30 µM.
The subject of test [14] is R275C. The description is as above. The note with it: at 30 µM.
For test [15], the system named is R275C/beta1. Described as above. As to conditions: at 30 µM.
Test [16] relates to R275C/beta2Delta. The description is as above. The note with it: at 30 µM.
Test [17] relates to R275C/beta4. Described as above. The note with it: at 30 µM.
Test [18] concerns R275C/Slo1WT/beta2. Described as above. The note with it: at 30 µM.
Test [19] can be described thus: survival rescue of mitochondrial mutant cells in low glucose, primary screen, MELAS cybrids, Rieske KO mouse fibroblasts, CellTiter-Glo (AID 1508586;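 active means mean z-score across replicates of 1.96 or higher in either the MELAS or the Rieske mutant cell line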;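 further: z relative to plate mean and SD of compound and empty wells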). (In general: Cellular ATP, detected with luciferase, serves as a proxy for viable cell number.)
The mark [20] stands for this setting: stronger effect = lower value, cell number ratio, induced over uninduced.
Where [21] appears, read: measured here: relative caspase fold change +Dox/-Dox.
[22] abbreviates: measured here: total cells with miR-34 induction, stronger effect = lower value.
[23] abbreviates: measured here: total cells without miR-34 induction.
[24] abbreviates: MELAS cybrid survival, CellTiter-Glo 48 h, stronger effect = higher value.
[25] abbreviates: Rieske KO mouse fibroblast survival, CellTiter-Glo 72 h.

As usually defined, the viability is a read-out of living cells in per cent, often relative to untreated cells. In general, inhibition refers to the drop in the measured response relative to a control, in per cent.

Each structure is given as a SMILES string. Where “and” joins values, the source holds several entries; their conditions need not be identical. Equal entries are not always repeated. Calls of active or inactive are those of the source.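 How the source made its calls, unless noted: active means thallium flux through the channel raised or lowered by more than 3 SD from vehicle-only wells, actives on both sides; inactive means the rest.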

Sequence of Calcium-activated potassium channel subunit alpha-1 (Homo sapiens) + Leucine-rich repeat-containing protein 26 (Homo sapiens) (Q2I0M4 whole entry, looked up, one chain of several): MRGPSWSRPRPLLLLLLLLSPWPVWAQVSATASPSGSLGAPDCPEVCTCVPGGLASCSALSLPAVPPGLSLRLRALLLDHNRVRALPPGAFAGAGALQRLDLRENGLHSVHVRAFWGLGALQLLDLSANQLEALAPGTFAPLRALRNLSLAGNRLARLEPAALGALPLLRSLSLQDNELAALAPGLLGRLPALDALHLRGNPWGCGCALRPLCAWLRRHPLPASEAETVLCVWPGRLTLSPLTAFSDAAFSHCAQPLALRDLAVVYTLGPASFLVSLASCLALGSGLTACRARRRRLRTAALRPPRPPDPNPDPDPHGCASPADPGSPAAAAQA

For the molecule `CN1CCC[C@H]1c1cccnc1`, the parasite load remaining in [1] was 58.8% (inactive) and 68.1% (inactive) and 77.4% (inactive). Also, the viability in [1] is 92.8% and 95.3% and 105%. Further, the fluorescence ratio in test [2] was 1.1 (inactive); in [5], 0.97 (inactive). Also, the values for the inhibition in test [3] and in [4] were -3.18% (inactive) and -0.48% (inactive), respectively. Also, the mean signal in [6] was 289 (inactive). For the same molecule, the fold change in test [7] (setting [20]) is 1 (inactive) and 0.879 (inactive); in test [7] (setting [21]) it was 1.38 and 3.3. Besides, the cell count was 11100 and 11800 in test [7] (setting [22]); 11100 and 13400 in test [7] (setting [23]). For the same molecule, the z-score in test [8] is 1.02 (inactive). In addition, the log fold change Tl+ flux in test [9] was 0.0275 (inactive); in test [10], 0.0102 (inactive); in test [11], 0.027 (inactive); in test [12], 0.0603 (inactive); in [13], -0.0145 (inactive); in test [14], 0.033 (inactive). Moreover, the log fold change Tl+ flux was 0.0044 (inactive) in [15], 0.0329 (inactive) in test [16], -0.0173 (inactive) in test [17] and -0.00315 (inactive) in [18].
Take `NC(Cc1cc(I)c(Oc2ccc(O)c(I)c2)c(I)c1)C(=O)O` (centres undefined): the parasite load remaining in [1] is 39.9% (inactive). In addition, the viability in test [1] was determined as 106%. The fluorescence ratio is 0.99 (inactive) in [2] and 0.92 (inactive) in [5]. Further, the inhibition in test [3] was -1.36% (inactive); in [4], 1.81% (inactive). For the same molecule, in [6], the mean signal was 230 (inactive). For the same molecule, the fold change in test [7] (setting [20]) is 0.986 (inactive) and 0.874 (inactive); in test [7] (setting [21]), 1.58 and 0.636. In addition, the cell count was 9780 and 7770 in [7] (setting [22]); 9910 and 8890 in [7] (setting [23]). Further, the z-score in test [19] (setting [24]) is -0.101 (inactive); in test [19] (setting [25]), 0.0136; in test [8], -1.5 (inactive). The log fold change Tl+ flux is 0.0253 (inactive) in test [9]; 0.112 (inactive) in [10]; 0.058 (inactive) in [11]; 0.107 (active) in test [12]; 0.0742 (inactive) in test [13]; 0.047 (inactive) in test [14]. The log fold change Tl+ flux in test [15] is 0.0451 (inactive); in [16] it was 0.136 (active); in test [17] it was 0.254 (active); in test [18] it was -0.125 (active).
As to `CC1CC2C3CCC4=CC(=O)C=CC4(C)C3(F)C(O)CC2(C)C1(O)C(=O)CO` (centres undefined), the parasite load remaining in [1] was 69.5% (inactive). Further, the viability in test [1] turned out to be 108%. For the same molecule, the fluorescence ratio is 0.1 (active) in test [2] and 1.04 (inactive) in [5]. The inhibition in [3] is -0.45% (inactive); in [4], 1.81% (inactive). The mean signal in test [6] was 266 (inactive). Besides, the results for the fold change in test [7] (setting [20]) and in test [7] (setting [21]) were 0.928 (inactive) and 0.945, respectively. Also, the cell count in [7] (setting [22]) came to 8000; in test [7] (setting [23]), 8620. In [8], the z-score was 1.66 (inactive). For the same molecule, the log fold change Tl+ flux in test [9] was -0.000812 (inactive); in test [10] it was 0.043 (inactive); in [11], 0.0297 (inactive); in [12], -0.00203 (inactive); in test [13], 0.021 (inactive); in [14] it was 0.00154 (inactive). Also, the log fold change Tl+ flux in [15] is 0.0289 (inactive); in test [16], -0.0295 (inactive); in test [17], 0.0089 (inactive); in test [18], -0.0137 (inactive).
Take `CCC(CO)NCCNC(CC)CO` (centres undefined): the parasite load remaining in test [1] is 78.1% (inactive). The viability in test [1] came out at 129%. For the same molecule, the figures for the fluorescence ratio in test [2] and in test [5] were 1.1 (inactive) and 1.03 (inactive), respectively. The results for the inhibition in test [3] and in test [4] were -5.91% (inactive) and -2% (inactive), respectively. Moreover, in test [6], the mean signal was 252 (inactive). Moreover, the fold change was 0.98 (inactive) and 0.902 (inactive) in test [7] (setting [20]); 1.98 and 0.647 in [7] (setting [21]). The cell count is 10400 and 7770 in [7] (setting [22]); 10600 and 8610 in [7] (setting [23]). Moreover, the z-score in test [19] (setting [24]) is -0.216 (inactive); in [19] (setting [25]), -0.177; in test [8], 0.45 (inactive). Also, the log fold change Tl+ flux is -0.0102 (inactive) in test [9]; -0.0572 (inactive) in test [10]; 0.024 (inactive) in [11]; -0.00313 (inactive) in test [12]; -0.00134 (inactive) in test [13]; 0.00482 (inactive) in [14]. For the same molecule, the log fold change Tl+ flux in [15] was -0.0497 (inactive); in test [16] it was 0.000295 (inactive); in [17], -0.0366 (inactive); in test [18], 0.0123 (inactive).
For `O=C(O)C[C@H](O)C[C@H](O)/C=C/c1c(C2CC2)nc2ccccc2c1-c1ccc(F)cc1`, in test [1], the parasite load remaining was 177% (inactive). Also, the viability in test [1] was found to be 60.8%. The fluorescence ratio was 0.98 (inactive) in [2] and 0.96 (inactive) in [5]. In addition, the inhibition in [3] is -2.84% (inactive); in test [4], -1.18% (inactive). For the same molecule, the mean signal in [6] is 212 (inactive). Besides, the fold change was 1.25 (inactive) in test [7] (setting [20]) and 0.319 in test [7] (setting [21]). Also, the cell count was 1740 in test [7] (setting [22]) and 1390 in test [7] (setting [23]). The log fold change Tl+ flux is -0.03 (inactive) in test [9]; 0.292 (active) in test [10]; 0.0555 (inactive) in test [11]; 0.0888 (inactive) in [12]; 0.113 (active) in [13]; 0.0026 (inactive) in [14]. In addition, the log fold change Tl+ flux is 0.226 (active) in test [15], 0.114 (active) in test [16], 0.107 (active) in test [17] and 0.12 (active) in test [18].
With `CC1(C)SC2C(NC(=O)C(N)c3ccccc3)C(=O)N2C1C(=O)O` (centres undefined), in test [1], the parasite load remaining was 64.5% (inactive). The viability in test [1] turned out to be 97.1%. Moreover, the results for the fluorescence ratio in test [2] and in [5] were 1.05 (inactive) and 1.03 (inactive), respectively. Besides, the values for the inhibition in [3] and in [4] were -3.18% (inactive) and -3.53% (inactive), respectively. Moreover, in test [6], the mean signal is 248 (inactive). The values for the fold change in [7] (setting [20]) and in [7] (setting [21]) were 0.924 (inactive) and 1.56, respectively. In addition, the results for the cell count in [7] (setting [22]) and in [7] (setting [23]) were 9300 and 10100, respectively. Besides, the z-score in test [8] was 0.46 (inactive). Also, the log fold change Tl+ flux was 0.0123 (inactive) in test [9]; -0.00858 (inactive) in [10]; -0.029 (inactive) in test [11]; -0.0312 (inactive) in [12]; 0.0123 (inactive) in test [13]; 0.0182 (inactive) in test [14]. The log fold change Tl+ flux in [15] was -0.0441 (inactive); in test [16], 0.02 (inactive); in test [17], -0.0148 (inactive); in test [18] it was -0.0117 (inactive).
With `CCC(C)n1ncn(-c2ccc(N3CCN(c4ccc(OCC5COC(Cn6cncn6)(c6ccc(Cl)cc6Cl)O5)cc4)CC3)cc2)c1=O` (centres undefined), in test [1], the parasite load remaining is 26.8% (inactive) and 13.6% (inactive). Further, in test [1], the viability is 59.8% and 65%. Further, the figures for the fluorescence ratio in test [2] and in [5] were 0.99 (inactive) and 1 (inactive), respectively. Moreover, the inhibition in test [3] is 2.77% (inactive); in test [4], -1.64% (inactive). In test [6], the mean signal is 270 (inactive). Further, the fold change in test [7] (setting [20]) was 0.793 (inactive) and 0.866 (inactive); in [7] (setting [21]), 1.39 and 1.62. The cell count was 5650 and 9680 in [7] (setting [22]); 7130 and 11200 in test [7] (setting [23]). The z-score was -0.416 (inactive) and -0.441 (inactive) in test [19] (setting [24]); 0.947 and 1.02 in [19] (setting [25]); -1.48 (inactive) and 0.09 (inactive) in test [8]. Moreover, the log fold change Tl+ flux in test [9] was 0.0299 (inactive); in [10], 0.0346 (inactive); in [11] it was -0.00576 (inactive); in [12], 0.0111 (inactive); in test [13], 0.0139 (inactive); in test [14], -0.015 (inactive). The log fold change Tl+ flux was 0.0149 (inactive) in test [15], 0.0172 (inactive) in test [16], -0.00424 (inactive) in [17] and 0.0617 (inactive) in [18].
